# Calls of active or inactive are those of the source. Unless noted, how the calls were made is not given here.
# Columns and labels:
# [1] = system: XIP peptide (Xip251-270) binding; experiment: XIP fragment 251-270 binding compounds – biochemical, small-molecule microarray, fluorescence 635/667 nm, 0.1 µg/mL protein, primary screen (AID 1182); conditions: fluorescent protein binding, 635 nm, higher = more signal, called active from +8 up or from −8 down
# XIP peptide (Xip251-270) = experiment: compounds binding XIP fragment 251-270 – biochemical, small-molecule microarray, fluorescence 635/667 nm, 0.5 µg/mL protein, primary screen (AID 1183); conditions: fluorescence 635 nm, higher = more signal
# [2] = blood-stage malaria parasite viability loss – strain 3D7, DAPI fluorescence, 100 nL, primary screen (AID 1184);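 further: parasites grown inside human red blood cells in medium with human serum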; conditions: P. falciparum 3D7 growth, 3 d, higher = more signal
# [3] = target: Homeobox protein Hox-A13 (Mus musculus) (UniProt Q62424); experiment: disruptors of Hoxa13 oligonucleotide interaction – biochemical, fluorescence polarization, labeled oligonucleotide, primary screen (AID 1185); conditions: Hoxa13:DNA binding, 15 min, higher = more signal, called active from +8 up or from −8 down
# Chain of Homeobox protein Hox-A13 (Mus musculus) (Q62424 whole entry, looked up): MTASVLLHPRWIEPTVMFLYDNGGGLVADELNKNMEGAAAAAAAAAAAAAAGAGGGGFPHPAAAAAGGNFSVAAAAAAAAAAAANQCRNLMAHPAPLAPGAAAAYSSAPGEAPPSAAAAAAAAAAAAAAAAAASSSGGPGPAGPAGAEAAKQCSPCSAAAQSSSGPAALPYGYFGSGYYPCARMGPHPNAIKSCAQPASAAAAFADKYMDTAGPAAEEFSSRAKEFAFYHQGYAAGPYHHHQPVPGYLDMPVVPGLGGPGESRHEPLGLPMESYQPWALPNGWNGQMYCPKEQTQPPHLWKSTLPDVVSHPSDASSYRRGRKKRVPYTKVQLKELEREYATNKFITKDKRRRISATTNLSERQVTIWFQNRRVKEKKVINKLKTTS
# [4] = blockers of DNA damage checkpoint Chk1 activation – imaging, HeLa, hydroxyurea, phospho-Chk1 antibody, percent positive cells, primary screen (AID 1186); conditions: hydroxyurea-induced phospho-Chk1 immunofluorescence imaging, higher = more signal
# [5] = blockers of DNA damage checkpoint Chk1 activation – imaging, HeLa, hydroxyurea, phospho-Chk1 nuclear intensity, primary screen (AID 1187); conditions: hydroxyurea-induced phospho-Chk1 immunofluorescence imaging, higher = more signal
Structure (SMILES),composite z-score [1],composite z-score (XIP peptide (Xip251-270)),z-score [2],z-score [3],z-score [4],z-score [5]
C=C(C(=O)CC[C@H](OC(=O)c1ccccc1-c1ccccc1C(=O)O)c1ccccc1OCCO)C(C)C,-0.0286 (inactive),0.7,-2.47,-5.13 (inactive),-0.126 (inactive),-0.0147 (inactive)
COCCCNC(=O)[C@@]1(Sc2ccc(C)cc2)CC(=O)N(C(C)C)[C@@H]1c1ccc(CO)cc1I,0.287 (inactive),0.609,-1.63,-4.13 (inactive),0.121 (inactive),0.579 (inactive)
C[C@@]12COC[C@]13C=C(Br)[C@H](C2)[C@@]1(CO1)C3=O,0.0387 (inactive),-0.192,1.88,-0.703 (inactive),-0.0927 (inactive),0.12 (inactive)
C=C(/C(=C/C[C@@H](OC(C)=O)c1ccc(OCCO)cc1)c1cc(C(=O)OC)ccc1OC)C(C)C,0.96 (inactive),0.819,-3,-4.3 (inactive),0.38 (inactive),0.578 (inactive)
CCOC(=O)C1=CCC(c2ccccc2)N(S(=O)(=O)c2ccc([N+](=O)[O-])cc2)C1 (stereo not drawn),0.0444 (inactive),-0.165,-0.198,-1.91 (inactive),0.268 (inactive),-0.0449 (inactive)
COCCOC(=O)N1C(=O)[C@@]2(c3cc(C#CCCO)ccc31)[C@H](c1ccccc1OCCO)N1[C@H](c3ccccc3)[C@H](c3ccccc3)OC(=O)[C@H]1[C@@H]2C(=O)N1CCCCCCC1,0.783 (inactive),0.759,-2.25,3.84 (inactive),-0.304 (inactive),-0.387 (inactive)
C=C(COC)/C(=C/C[C@@H](OC(C)=O)c1ccc(CO)o1)c1cc(C(=O)OC)ccc1OC,0.824 (inactive),0.147,0.0394,-4.84 (inactive),-1.06 (inactive),-1.26 (inactive)
O=C(O)[C@@H]1C[C@@H]2C(=O)N3CCC[C@H]3C(=O)N2[C@@H]1c1cccc(OCCO)c1,2 (inactive),0.932,-0.382,-2.19 (inactive),0.299 (inactive),-0.0384 (inactive)
CC(C)c1ccc(NN2C(C(O)Cc3ccccc3)C=CC3C(=O)N(c4ccccc4)C(=O)C32)cc1 (stereo not drawn),-0.0839 (inactive),0.655,-0.0057,-2.98 (inactive),0.656 (inactive),0.37 (inactive)
Cc1ccc(N2C(=O)c3ccccc3[C@](C)(C(=O)NCc3ccccc3)[C@@H]2c2ccc(CO)cc2)nc1,-0.353 (inactive),-0.33,-1.34,-0.408 (inactive),-0.0668 (inactive),0.0633 (inactive)
CCCCC(=C=CC[C@H](O)c1ccc(OCCO)cc1)C[C@H](O)c1cc(Cl)cc(Cl)c1O,-0.0399 (inactive),0.416,-1.51,-2.25 (inactive),-0.0695 (inactive),-0.301 (inactive)
COC(=O)[C@@]1(Cc2ccc(F)cc2)[C@H]2c3cc(C(=O)N(C)C)n(Cc4c(CO)[nH]cc(C)c4=O)c3C[C@H]2CN1C(=O)c1ccccc1,0.493 (inactive),-0.0903,-1.81,-5.02 (inactive),0.815 (inactive),0.493 (inactive)
CC(C)(C)OC(=O)CC[C@]12N=C(c3ccc(OCCCO)cc3)O[C@H]1c1ccccc1N(Cc1ccccc1)C2=O,-0.326 (inactive),0.802,-2.21,-0.817 (inactive),-0.022 (inactive),0.363 (inactive)
CCOC(=O)C1=CCC(c2ccco2)N(S(=O)(=O)c2ccc(C)cc2)C1 (stereo not drawn),0.397 (inactive),0.704,-0.0601,-4.57 (inactive),-0.641 (inactive),-0.942 (inactive)
O=C1N(CCS(=O)(=O)c2ccccc2)Cc2ccccc2[C@@H]2OC(c3ccc(OCCCO)cc3)=N[C@]12CCS(=O)(=O)c1ccccc1,1.25 (inactive),0.86,-2.1,0.71 (inactive),0.367 (inactive),0.793 (inactive)
CN(C)CCCCNC(=O)[C@H]1C[C@H]2C(=O)N[C@@H](CCCC[N+](C)(C)C)C(=O)N2[C@H]1c1ccc(O)cc1,-0.0941 (inactive),0.674,-0.449,-3.64 (inactive),-1.31 (inactive),-0.989 (inactive)
C=C(C(=O)CC[C@@H](OC(=O)c1ccccc1-c1ccccc1C(=O)O)c1ccccc1OCCO)C(C)C,0.341 (inactive),0.698,-2.04,-5.82 (inactive),0.57 (inactive),0.916 (inactive)
COCC(=C=CC[C@@H](O)c1cccc(OCCO)c1)CCO,1.14 (inactive),-0.347,-0.315,-1.85 (inactive),-1.38 (inactive),-0.0691 (inactive)
COc1ccc(NC(=O)O[C@H]2[C@@H]3OC(=O)[C@H](Cc4cccc(Br)c4)C/C=C/C[C@@H](Cc4cccc(Br)c4)C(=O)O[C@H]3[C@@H](OC)O[C@@H]2CO)cc1,1.25 (inactive),0.369,-1.6,-1.86 (inactive),0.0003 (inactive),0.0972 (inactive)
O=C1C2C=CC(C(O)c3ccc4c(c3)OCO4)N(Nc3ccccc3)C2C(=O)N1c1ccccc1 (stereo not drawn),0.395 (inactive),0.795,-0.214,-1.49 (inactive),0.104 (inactive),0.614 (inactive)
CCOC(=O)C1=C[C@@H](C(C)(C)C)N(S(=O)(=O)c2ccc(C)cc2)[C@H]1c1ccc(C)cc1,0.177 (inactive),0.325,-2.07,-0.0064 (inactive),0.0978 (inactive),-0.184 (inactive)
CN1C(=O)C2C=CC(C(O)c3cc(C(F)(F)F)cc(C(F)(F)F)c3)N(NC(=O)OC(C)(C)C)C2C1=O (stereo not drawn),1.07 (inactive),0.623,-1.32,-5.04 (inactive),0.0279 (inactive),0.275 (inactive)

Structure (SMILES),composite z-score [1],composite z-score (XIP peptide (Xip251-270)),z-score [2],z-score [3],z-score [4],z-score [5]
CC(C)C(=C=CC[C@@H](O)c1cccc(OCCO)c1)C[C@@H](O)COCc1ccccc1,-0.096 (inactive),0.294,-1.18,-4.48 (inactive),-1.66 (inactive),-0.631 (inactive)
C=C[C@@H](C)[C@@H](OC(=O)Nc1ccc(SC)cc1)c1ccc(OCCO)cc1,-0.0412 (inactive),0.663,-0.553,-5.52 (inactive),0.129 (inactive),0.387 (inactive)
CCOC(=O)C1=CC[C@@H](c2ccccc2)N(S(=O)(=O)c2ccc(C)cc2)[C@H]1c1cccc(OC)c1,-0.285 (inactive),0.291,-2.14,0.892 (inactive),0.238 (inactive),-0.67 (inactive)
COc1cc(CO)cc(I)c1O[C@H]1C=C(C(=O)NCCO)C[C@@H](NCC2CCCCC2)[C@@H]1O,0.0593 (inactive),0.465,-0.68,-3.57 (inactive),-1.23 (inactive),-0.873 (inactive)
CC(C)(C)OC(=O)CC[C@]1(C(=O)N2CCCCC2)COC(c2ccc(OCCCO)cc2)=N1,0.252 (inactive),0.643,-1.4,-4.56 (inactive),-0.334 (inactive),0.131 (inactive)
COC(=O)[C@@]1(Cc2ccc(OC)cc2)[C@H]2c3cc(C(=O)N4CCCC4)n(Cc4ccc(OC(F)(F)F)cc4)c3C[C@H]2CN1C(=O)c1ccccc1,0.931 (inactive),0.702,-1.29,-2.94 (inactive),0.168 (inactive),0.569 (inactive)
C=CCC(OC(C)=O)[C@@H]1[C@@H](N(Cc2ccc(-c3ccccc3)cc2)C(=O)Cc2ccc(F)cc2)c2cc(OCCCO)ccc2N1C(=O)Cc1ccc2ccccc2c1 (stereo partly drawn),-0.632 (inactive),0.233,-1.3,-1.5 (inactive),0.433 (inactive),-0.048 (inactive)
NCCCCCNC(=O)[C@H]1C[C@H]2C(=O)N[C@@H](Cc3ccccc3)C(=O)N2[C@H]1c1ccc(O)cc1,1.46 (inactive),0.75,-0.236,-3.78 (inactive),1.01 (inactive),0.921 (inactive)
[N-]=[N+]=Nc1ccccc1C[C@@]1(C(=O)O)N=C(c2ccc(OCCCO)cc2)O[C@@H]1c1ccccc1N=[N+]=[N-],0.0588 (inactive),0.736,-1.74,-5.17 (inactive),-0.267 (inactive),-0.317 (inactive)
O=C1O[C@H](c2ccccc2)[C@H](c2ccccc2)N2[C@H]1[C@@H](C(=O)N1CCCCCCC1)[C@]1(C(=O)Nc3ccc(C#CC4(O)CCCCCC4)cc31)[C@H]2c1ccc(O)cc1,1.81 (inactive),0.466,-0.372,1.68 (inactive),-0.216 (inactive),-1.07 (inactive)
COCCOC(=O)N1C(=O)[C@@]2(c3cc(C#CC4(O)CCCCCC4)ccc31)[C@H](C(=O)N1CCN(c3ncccn3)CC1)[C@H]1C(=O)O[C@H](c3ccccc3)[C@H](c3ccccc3)N1[C@@H]2c1ccccc1OCCO,1.01 (inactive),0.61,-2.07,-0.77 (inactive),-0.0411 (inactive),0.0349 (inactive)
CC(CO)N1C(=O)[C@@H]2[C@H]3C(=O)OCC=C[C@H]3OC23C=CCN(c2ccc(Cl)cc2)C(=O)[C@@H]13 (stereo partly drawn),-0.4 (inactive),-0.862,0.599,-3 (inactive),-0.985 (inactive),-0.995 (inactive)
CC(C)CNC(=O)[C@@H]1c2ccccc2C(=O)N(C2CCCCC2)[C@H]1c1ccc(CO)cc1,0.737 (inactive),0.652,-0.68,-2.05 (inactive),-0.411 (inactive),-0.339 (inactive)
COc1ccc(C(O)C2C=CC3C(=O)N(c4ccccc4)C(=O)C3N2Nc2ccc(C(C)C)cc2)c2ccccc12 (stereo not drawn),0.886 (inactive),0.802,-0.247,-0.93 (inactive),0.417 (inactive),0.0807 (inactive)
COCCCNC(=O)[C@@]1(c2ccc([N+](=O)[O-])cc2)CC(=O)N(C(C)C)[C@@H]1c1ccc(CO)cc1,-1.3 (inactive),0.64,0.382,-0.803 (inactive),0.0991 (inactive),0.621 (inactive)
CC1(C)C(=O)C(c2ccccc2)=C2CN3C(=O)N(CCc4ccccc4)C(=O)C3(Cc3ccc(F)cc3)C=C21 (stereo not drawn),0.2 (inactive),0.328,-1.81,-1.99 (inactive),0.478 (inactive),-0.173 (inactive)
COCCOC(=O)N1C(=O)[C@@]2(c3cc(C#CCC(C(=O)OC)C(=O)OC)ccc31)[C@H](c1ccc(OCCO)cc1)N1[C@H](c3ccccc3)[C@H](c3ccccc3)OC(=O)[C@H]1[C@@H]2C(=O)Nc1nc2ccccc2s1,0.0047 (inactive),0.59,-0.512,2.1 (inactive),-0.365 (inactive),-0.632 (inactive)
[N-]=[N+]=Nc1ccccc1[C@@H]1OC(c2ccc(OCCCO)cc2)=N[C@]1(Cc1ccccc1)C(=O)NCc1ccccc1,0.174 (inactive),0.804,-1.97,-0.694 (inactive),0.458 (inactive),0.433 (inactive)
[N-]=[N+]=NC[C@H](Cc1ccccc1)NC(=O)c1ccccc1,-0.359 (inactive),0.108,-0.855,-0.271 (inactive),0.0506 (inactive),0.216 (inactive)
CO[C@H]1O[C@H](CO)[C@@H](OC(=O)CCc2ccccc2)[C@H](OC(=O)c2cc3ccccc3[nH]2)[C@H]1OC(=O)c1cc2ccccc2[nH]1,0.983 (inactive),0.637,-1.03,-0.797 (inactive),-0.616 (inactive),-1.27 (inactive)
COCCOC(=O)N1C(=O)[C@@]2(c3cc(C#Cc4ccc(OC)cc4)ccc31)[C@H](c1ccc(OCCO)cc1)N1[C@H](c3ccccc3)[C@H](c3ccccc3)OC(=O)[C@H]1[C@@H]2C(=O)Nc1nc2ccccc2s1,0.968 (inactive),0.414,-0.817,1.31 (inactive),-0.007 (inactive),0.254 (inactive)
